Test results: PubChem BioAssay AID1578 (Sanford-Burnham Center for Chemical Genomics, 2009)
Several values for one entry are separate records, joined by “and”; a condition that tells them apart may be missing. Equal entries are not always repeated. Screen size: about 290,000 compounds; about 3,000 (1%) were called active. Cut-off read from the data, not from the text of the source: active = inhibition mostly above about 36% (no sharp cut-off); inactive = mostly below about 34%. Shown is part of a subset that was picked to be rich in actives.

Assay: inhibition of NOD1-driven NF-kB reporter – cell-based, luminescence, uHTS, primary screen (AID 1578);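 note: HEK-293T reporter cells stimulated with the NOD1 agonist gamma-tri-DAP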
Details: NOD1-driven NF-kB luciferase reporter cells, at 4 µM, active compounds read high

| Compound | inhibition |
| --- | --- |
| Cc1c(N=Nc2c(O)n(-c3ccc(Br)cc3)c(=O)[nH]c2=O)c(=O)n(-c2ccccc2)n1C | -1.1% (inactive) |
| CCCC(C)n1[nH]c(=O)c2c1NC(=O)CSC2c1ccccc1 (centres undefined) | -4.2% (inactive) |
| CC12CC[C@H]3[C@@H](CCC4(O)C[C@H](O)CCC34/C=N/NC(=O)Cc3ccccc3)C1(O)CCC2C1=CC(=O)OC1 (some centres undefined) | -7% (inactive) |
| CC(C)c1oc(=O)cc2c1[C@@H](O)[C@H]1OC(=O)[C@@]3(C)C[C@@H](O)[C@@H](O)[C@@]2(C)C13 (some centres undefined) | 96.2% (active) |
| CN1CCC2(O)OCCCC2C1 (centres undefined) | 4.3% (inactive) |
| c1ccc(-c2nc(N3CCOCC3)s[n+]2-c2ccccc2)cc1 | -49.7% (inactive) |
| Cc1cccnc1-n1c(-c2ccccc2)nc2ccccc2c1=O | -2.5% (inactive) |
| O=C(Nc1ccccc1)c1cccn(Cc2ccccc2)c1=O | 23% (inactive) |
| COc1cccc(NP(=O)(Oc2ccccc2)Oc2ccccc2)c1 | -28.2% (inactive) |
| Cc1cccc(C)c1NC(=O)c1cccn(Cc2ccc3c(c2)OC(F)(F)O3)c1=O | 21.8% (inactive) |
| Cc1cccn2c(NCC3CCCO3)c(C(C)C)nc12 (centres undefined) | 2.9% (inactive) |
| O=[N+]([O-])c1ccc(N2CCCNCC2)c2ncccc12 | -0.2% (inactive) |
| COc1ccc(S(=O)(=O)NC(CC(=O)N2CCC3(CC2)OCCO3)C(C)C)cc1 (centres undefined) | -3.9% (inactive) |
| Cc1cccc(NP(=O)(Oc2ccccc2)Oc2ccccc2)c1C | -22.3% (inactive) |
| c1ccc2c(c1)CNc1ccccc1O2 | -9% (inactive) |
| COc1ccc(CC2(CCc3ccncc3)C(=O)NC(=O)NC2=O)cc1 | -26.1% (inactive) |
| O=C(C1CCCN(S(=O)(=O)c2cccc3nsnc23)C1)N1CCC2(CC1)OCCO2 (centres undefined) | -9.3% (inactive) |
| O=C(/C=C/c1ccccc1)NCCc1cnc[nH]1 | 32.6% (active) |
| CC(C)(C)c1cc([N+](=O)[O-])cc(C(C)(C)C)c1O | 67.8% (active) |
| O=C(COc1ccccc1)NCCc1cnc[nH]1 | 3.5% (inactive) |
| COC(=O)[C@@H]1[C@@H](C(=O)OC)C2(c3ccccc3-c3ccccc32)N(c2ccc(Cl)cc2)N1C#N | -7.2% (inactive) |

| Compound | inhibition |
| --- | --- |
| O=C(Nc1ccc(C(F)(F)F)cc1)c1cccn(Cc2ccc3c(c2)OC(F)(F)O3)c1=O | 59.7% (active) |
| COc1ccc(CCN(C)Cc2ccc(F)cc2F)cc1OC | -4.5% (inactive) |
| CC(C)Oc1ccc(CCN)cc1Cl | -19.6% (inactive) |
| C=C(C=O)C[C@@H]1C[C@H](O)C2OC3C[C@]4(C)OC5/C=C\CC6OC7C(CC=CCC6OC5CCCC4OC3CC2O1)OC1CC2OC3CC(=O)OC3C[C@@H](C)C[C@@]2(C)OC1C[C@@H]7C (some centres undefined) | 76% (active) |
| COc1cc2c(cc1OC)-c1c3c(cc4c1[C@@H](C2)N(C)CC4)OCO3 | -23.9% (inactive) |
| O=c1[nH]c(=O)n(-c2ccccc2)c(O)c1/C=C1/C(c2ccccc2)=Nc2ccccc21 | 81.6% (active) |
| O=c1cccc2n1CC1CC2CN(Cc2c(F)cccc2Cl)C1 (centres undefined) | -7.2% (inactive) |
| Clc1cccc(Cl)c1C1N2CCCN12 (centres undefined) | 8.1% (inactive) |
| COc1ccc(CCC(=O)N2C[C@H]3C[C@@H](C2)c2cccc(=O)n2C3)cc1 | 53.1% (active) |
| COC(=O)C[C@]1(C(=O)OC)CN(C#N)N(c2ccc(Cl)cc2)C12c1ccccc1-c1ccccc12 | 91.6% (active) |
| CCc1ccccc1NC(=O)N1C[C@H]2C[C@@H](C1)c1cccc(=O)n1C2 | 54.5% (active) |
| COc1cccc(C(=O)C2CN(C)CC2c2ccc(Cl)cc2)c1 (centres undefined) | -33.4% (inactive) |
| Cc1ccc2c(c1)CCCN2N=O | -27.4% (inactive) |
| C/C(=N\N1CCCCCC1)c1c(O)n(C)c(=O)n(C)c1=O | -4.6% (inactive) |
| O=C1NC(=O)N(CCc2ccc(F)cc2)C(=O)/C1=C/c1ccco1 | 10.2% (inactive) |
| Cc1nc2cc(C(F)(F)F)ccc2n1C1CCN(Cc2nnnn2CCc2ccccc2)CC1 | -27.2% (inactive) |
| CNc1ccc2oc(C[C@H]3O[C@@]4(CC[C@H]3C)O[C@H]([C@H](C)C(=O)c3ccc[nH]3)[C@H](C)C[C@H]4C)nc2c1C(=O)O | 76.2% (active) |
| O=C1NC(=O)N(CCc2ccc(F)cc2)C(=O)/C1=C/C=C/c1ccccc1 | 42.2% (active) |
| Cc1cccc(N2C(=O)NC(=O)C3(Cc4cc(C)ccc4N(C)C3)C2=O)c1 (centres undefined) | 11% (inactive) |
| CC(=O)N1N=C2C3CCN(CC3)C2C1c1ccc(C)cc1 (centres undefined) | -23.8% (inactive) |
| COc1ccccc1NC(=O)N1C[C@@H]2C[C@@H](C1)c1cccc(=O)n1C2 | -34.3% (inactive) |

| Compound | inhibition |
| --- | --- |
| COc1ccc(N=Cc2c(O)n(C)c(=O)n(C)c2=O)cc1 | -13.4% (inactive) |
| O=C1CC(c2ccccc2)CC(O)=C1C=NCCN1CCN(C(=O)Cc2ccccc2)CC1 (centres undefined) | 8.5% (inactive) |
| CN1CC(C(=O)c2ccc(Cl)cc2)C(c2ccccc2F)C1 (centres undefined) | -15.7% (inactive) |
| O=c1[nH]c(=O)n(Cc2ccccc2Cl)c(O)c1/C=C1/C=CC=N1 | 47.1% (active) |
| O=C(Nc1ccc(Cl)cc1C(=O)c1ccccc1)c1ccc(Br)o1 | 37.5% (inactive) |
| Cc1c(N)c(C)c([N+](=O)[O-])c(C)c1[N+](=O)[O-] | 69.5% (active) |
| CCOc1ccccc1Oc1coc2cc(OC(=O)N(C)C)ccc2c1=O | 0.4% (inactive) |
| COC(=O)c1ccccc1NC(=O)N1C[C@@H]2C[C@@H](C1)c1cccc(=O)n1C2 | -15.8% (inactive) |
| CC(C)C(=O)Nc1nnc(CCN(CCc2nnc(NC(=O)C(C)C)s2)[N+](=O)[O-])s1 | 0.8% (inactive) |
| C[C@H]1CCCC(=O)CCCCCc2cc(O)cc(O)c2C(=O)O1 | 10.7% (inactive) |
| CC1CCC(C(C)C)C(OC(=O)Cn2c(COc3ccccc3)[n+](C)c3ccccc32)C1 (centres undefined) | -12.8% (inactive) |
| O=c1[nH]c(=O)n(-c2ccccc2)c(O)c1N=Nc1ccc(Br)cc1 | 60.1% (active) |
| Cc1ccc(-n2c(O)c(/C=N/N3CCCCCC3)c(=O)[nH]c2=O)cc1C | 1.1% (inactive) |
| CCC(=NCCCn1ccnc1)c1c(O)n(-c2ccc(OC)cc2)c(=O)[nH]c1=O | -8.6% (inactive) |
| COc1cccc([C@@]2(O)CCCC[C@@H]2CN(C)C)c1 | -1.9% (inactive) and 1.4% (inactive) |
| Cc1ccc(-c2nc3ccccc3c(=O)n2-c2ccncc2)cc1 | -34.6% (inactive) |
| CC12CC[C@H]3[C@@H](CCC4(O)C[C@H](O)CCC34/C=N/NC(=O)c3ccc(O)cc3)C1(O)CCC2C1=CC(=O)OC1 (some centres undefined) | -7.5% (inactive) |
| C[C@H]1O[C@@H](OC2CC[C@]3(C=O)[C@H]4CC[C@]5(C)[C@@H](C6=CC(=O)OC6)CC[C@]5(O)[C@@H]4CC[C@]3(O)C2)CC2OC(C)(C)OC21 (some centres undefined) | 89.2% (active) |
| COC(=O)C1=Nc2ccccc2/C1=C\c1c(O)n(-c2ccc(Br)cc2)c(=O)[nH]c1=O | 56.2% (inactive) |
| CC(C)Sc1nnc([C@@H](N)Cc2c[nH]c3ccccc23)o1 | -2.5% (inactive) |
| O=C(Cn1nc(-c2ccc(Cl)cc2)ccc1=O)N1CCC2(CC1)OCCO2 | -21% (inactive) |

| Compound | inhibition |
| --- | --- |
| CC1CCC(C(C)C)C(OP(N)(=O)c2ccccc2)C1 (centres undefined) | 12.7% (inactive) |
| Cc1[nH]c2ccccc2c1C(=O)C(=O)N1CCC2(CC1)OCCO2 | -23.7% (inactive) |
| O=C(CN1CC(c2ccccc2)CC1=O)Nc1ccc(F)cc1 (centres undefined) | -14.5% (inactive) |
| O=[N+]([O-])c1ccc(NCc2ccc(Cl)cc2)c2ccncc12 | 37% (active) |
| COc1ccc(C(=O)N/N=C/C23CC[C@@H](O)CC2(O)CC[C@@H]2[C@@H]3CCC3(C)C(C4=CC(=O)OC4)CCC23O)cc1 (some centres undefined) | 12.5% (inactive) |
| CC(=NCCCN1CCOCC1)c1c(O)n(-c2ccccc2C)c(=O)[nH]c1=O | -51.5% (inactive) |
| Cc1cc(C=C2C(=O)NC(=S)NC2=O)c(C)n1-c1ccc2c(c1)OCO2 | 104% (active) |
| O=C(Cc1ccccc1)N1CCN(Cc2cccc(Br)c2)CC1 | 0.2% (inactive) |
| CC12CC[C@H]3[C@@H](CCC4(O)C[C@H](O)CCC34/C=N/NC(=O)c3ccccc3O)C1(O)CCC2C1=CC(=O)OC1 (some centres undefined) | 4.5% (inactive) |
| Cc1ccc(CN(Cc2ccccc2)C(=S)NCC(=O)N2CCC3(CC2)OCCO3)o1 | -33.5% (inactive) |
| CCOP(=O)(OCC)c1cc(C)c(O)c(C(C)(C)C)c1 | -1.1% (inactive) |
| CC(C)(C)C(=O)c1cn(CC(=O)NCc2ccco2)c2ccccc12 | -39.1% (inactive) |
| O=C(Nc1ccncc1)c1cccn(Cc2ccccc2)c1=O | 33.5% (active) |
| Fc1cccc(CN2CCN(c3ccc(Cl)cc3)CC2)c1 | -10.4% (inactive) |
| COc1ccc(OC)c(NP(=O)(Oc2ccccc2)Oc2ccccc2)c1 | -6.6% (inactive) |
| O=c1cccc2n1CC1CC2CN(Cc2c(Cl)cccc2Cl)C1 (centres undefined) | 14% (inactive) |
| O=C(NC1(C(F)(F)F)Oc2ccc(Cl)cc2O1)N1CCC2(CC1)OCCO2 (centres undefined) | 5% (inactive) |
| CCOc1ccc(C2(C#N)CC[N+](C)(C)CC2)cc1 | -0.5% (inactive) |
| COc1cc2c(cc1OC)-c1c(OC)c(OC)c(OC)c3ccnc(c13)C2=O | 25.5% (inactive) |
| Cc1cc(C=C2C(=O)NC(=O)NC2=O)c(C)n1-c1ccc2c(c1)OCO2 | 55.3% (inactive) |
| CC/C(=N\NC(=O)c1ccccc1)c1c(O)n(Cc2ccccc2)c(=O)[nH]c1=O | 12.5% (inactive) |
